This note sets out measurements from the supplement of paper PMC6522484.

± gives the standard deviation of the averaged measurements.

The test system of assay [1] is DLD1. In words: cell viability (CellTiter-Glo) relative to plate median (fraction of plate median); higher = more viable cells. The conditions noted are these: 5 µM; treatment time 24 h; reporter: 7TFP. Put shortly:
(§1)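 Luminescence, normalised well by well to the plate median, is tabulated as a mean of independent replicates. There were two replicates, run on colorectal cancer lines stably transduced with lentiviral TCF/Wnt firefly luciferase reporters and dosed with library compounds at a final 5 µM for 24 h. Readouts were firefly luciferase or CellTiterGlo on parallel plates.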
Background: ATP-based viability assays read luminescence as a measure of living cells.

The next assay has as its system HCT116. Described as above. The note with it: 5 µM; treatment time 24 h; reporter: TCF4/Wnt. In short, it runs like this:
as §1

Assay [2] deals with SW480. The assay is described as above. The conditions noted are these: 5 µM; treatment time 24 h; reporter: 7TFP. Put shortly: as §1
For assay [3], the system named is DLD1. As to the kind of experiment: TCF/Wnt firefly luciferase reporter signal relative to plate median (fraction of plate median); higher = higher Wnt reporter signal. The conditions noted are these: 5 µM; treatment time 24 h; reporter: 7TFP. Put shortly: as §1
(In general: In a reporter assay the amount or activity of a reporter protein is the signal.)

Assay [4] concerns SW480. Described as above. The conditions noted are these: 5 µM; treatment time 24 h; reporter: 7TFP. Put shortly:
as §1

For `C=C1C(=O)C[C@@H]2[C@@H]3CC[C@@H](C(=O)O)[C@@]12CC3(C)C` [Terrecyclic Acid A], the cell viability is 0.873 ± 0.051 with DLD1 [1], 0.919 ± 0.047 with HCT116 and 0.974 ± 0.022 in the assay with SW480 [2]. The results for the “TCF/Wnt firefly luciferase reporter signal” value with DLD1 [3] and in the assay with SW480 [4] were 0.957 ± 0.1 and 0.961 ± 0.044, respectively.
In the same order, the values of `NCCS(=O)(=O)O` are 1.04 ± 0.021, 1.01 ± 0.061, 0.978 ± 0.02, 0.9735 ± 0.00071 and 1 ± 0.037.
Turning to `Nc1cc(N2CCCCC2)nc(N)[n+]1[O-]`, the cell viability stood at 1.01 ± 0.047 in the assay with DLD1 [1], 0.972 ± 0.054 in the assay with HCT116 and 1 ± 0.04 with SW480 [2]. Also, the results for the “TCF/Wnt firefly luciferase reporter signal” value in the assay on DLD1 [3] and in the assay with SW480 [4] were 1.04 ± 0.11 and 0.943 ± 0.062, respectively.
In the same order, the values of `C=CC1=C(C)c2cc3[nH]c(cc4nc(cc5[nH]c(cc1n2)c(C)c5CCC(=O)O)C(CCC(=O)O)=C4C)c(C)c3C=C` are 1 ± 0.028, 0.964 ± 0.12, 0.963 ± 0.053, 0.967 ± 0.027 and 0.992 ± 0.0057.
In the same order, the values of `C[C@@H]1OC(=O)C2=C1O[C@@H]1[C@@H](O)[C@]3(O)CCCC[C@H]3[C@](C)(C2=O)[C@@H]1C` [Dihydrotetrodecamycin] are 1.08 ± 0.057, 1.05 ± 0.071, 1.065 ± 0.0071, 1.08 ± 0.15 and 1.04 ± 0.069.
In the same order, the values of `COc1cc(/C=C/C(=O)O)ccc1O` are 1.004 ± 0.0092, 1.11 ± 0.057, 1.01 ± 0.038, 0.972 ± 0.069 and 1.12 ± 0.078.
Take `O=c1occ(C(O)CO)c2cccc(O)c12` (stereo not given) [Oospoglycol]: the cell viability in the assay with DLD1 [1] was determined as 0.886 ± 0.079; in the assay on HCT116, 0.9515 ± 0.0035; in the assay on SW480 [2], 0.976 ± 0.09. The “TCF/Wnt firefly luciferase reporter signal” value with DLD1 [3] worked out at 1.1 ± 0.11; in the assay with SW480 [4] it was 1.01 ± 0.15.
On to `CCC(C)C(=O)OC1[C@@H]2CC3=C4CC(=O)O[C@@H](c5ccoc5)[C@]4(C)CCC3[C@@](C)(C2=O)[C@@H](CC(=O)OC)C1(C)C` (stereo not given in full), for which the cell viability with DLD1 [1] worked out at 1.085 ± 0.0071; in the assay on HCT116 it was 1.19 ± 0.092; in the assay on SW480 [2], 1.18 ± 0.092. The results for the “TCF/Wnt firefly luciferase reporter signal” value with DLD1 [3] and in the assay on SW480 [4] were 1.15 ± 0.15 and 0.938 ± 0.088, respectively.
In the same order, the values of `COc1cc(O)c(C(=O)/C=C/c2ccc(O)c(OC)c2)c(OC)c1` are 1.025 ± 0.0071, 1.03 ± 0.083, 1.1 ± 0.071, 0.882 ± 0.11 and 0.894 ± 0.037.
`CC(=O)[C@H]1CC[C@H]2[C@@H]3CC=C4C[C@@H](O)CC[C@]4(C)[C@H]3CC[C@]12C`: the figures for the cell viability in the assay on DLD1 [1], in the assay on HCT116 and in the assay on SW480 [2] were 1.07 ± 0.028, 0.941 ± 0.023 and 0.956 ± 0.028, respectively. The entries for the “TCF/Wnt firefly luciferase reporter signal” value in the assay with DLD1 [3] and in the assay with SW480 [4] were 1.1 ± 0.05 and 1.19 ± 0.014, respectively.
In the same order, the values of `CCOC(=O)N1CCC(=C2c3ccc(Cl)cc3CCc3cccnc32)CC1` are 0.987 ± 0.047, 0.896 ± 0.064, 0.962 ± 0.068, 1.08 ± 0.19 and 0.94 ± 0.032.
In the same order, the values of `CC(C)CCCC(C)N` (stereo not given) are 0.99 ± 0.012, 0.929 ± 0.031, 0.9345 ± 0.0092, 0.875 ± 0.03 and 0.9465 ± 0.0078.
In the same order, the values of `CS(C)(=O)=O` are 1.01 ± 0.081, 1.05 ± 0.071, 0.962 ± 0.035, 1.26 ± 0.071 and 1.05 ± 0.064.
As for `Nc1ccc(C(=O)Oc2ccccc2)c(O)c1`, the cell viability amounted to 1.05 ± 0.096 in the assay on DLD1 [1], 1.16 ± 0.064 in the assay with HCT116 and 1.05 ± 0.042 in the assay on SW480 [2]. Also, the “TCF/Wnt firefly luciferase reporter signal” value in the assay with DLD1 [3] stood at 1.08 ± 0.14; with SW480 [4] it was 1.03 ± 0.035.
In the same order, the values of `C[C@]12CCC(=O)C=C1CC[C@@H]1[C@@H]2C(=O)C[C@@]2(C)[C@H]1CC[C@]2(O)C(=O)CO` are 0.888 ± 0.14, 1.02 ± 0.12, 0.957 ± 0.0057, 0.914 ± 0.093 and 0.761 ± 0.013.
In the same order, the values of `OCc1ccccc1O` are 1.11 ± 0.14, 1.19 ± 0.035, 1.14 ± 0.05, 1.06 ± 0.12 and 0.866 ± 0.042.
Consider `O=C1c2cccc(O)c2C(=O)c2c(O)cccc21`, for which the values for the cell viability with DLD1 [1], in the assay with HCT116 and in the assay with SW480 [2] were 0.96 ± 0.013, 0.923 ± 0.12 and 0.992 ± 0.054, respectively. The “TCF/Wnt firefly luciferase reporter signal” value is 0.958 ± 0.12 in the assay with DLD1 [3] and 1 ± 0.051 with SW480 [4].
Turning to `CCCc1nc(C(C)(C)O)c(C(=O)OCc2oc(=O)oc2C)n1Cc1ccc(-c2ccccc2-c2nnn[nH]2)cc1`, the cell viability was 0.99 ± 0.015 with DLD1 [1], 0.978 ± 0.045 in the assay with HCT116 and 1.01 ± 0.047 in the assay with SW480 [2]. In addition, the results for the “TCF/Wnt firefly luciferase reporter signal” value in the assay with DLD1 [3] and in the assay on SW480 [4] were 1.11 ± 0.11 and 1.11 ± 0.042, respectively.
For `Cc1cc(C(C)(C)C)c(O)c(C(C)(C)C)c1`, the cell viability amounted to 0.926 ± 0.054 in the assay on DLD1 [1], 0.925 ± 0.057 in the assay on HCT116 and 1.004 ± 0.0092 in the assay with SW480 [2]. Besides, the “TCF/Wnt firefly luciferase reporter signal” value was determined as 1.04 ± 0.09 with DLD1 [3] and 0.969 ± 0.011 in the assay on SW480 [4].
In the same order, the values of `Nc1nc(N)c2nc(-c3ccccc3)c(N)nc2n1` are 0.843 ± 0.047, 0.898 ± 0.0042, 0.956 ± 0.037, 1.11 ± 0.085 and 1.05 ± 0.028.
In the same order, the values of `CC(C)[C@H](NC(=O)[C@H](Cc1ccc(O)cc1)NC(=O)[C@@H](NC(=O)C(F)(F)F)C(C)C)C(=O)O` are 0.957 ± 0.028, 0.94 ± 0.021, 0.969 ± 0.025, 0.842 ± 0.12 and 0.845 ± 0.035.
In the same order, the values of `CC(=O)O[C@H]1CC[C@]2(C)[C@H]3C(=O)C=C4[C@@H]5[C@@H](C)[C@H](C)CC[C@]5(C(=O)O)CC[C@@]4(C)[C@]3(C)CC[C@H]2C1(C)C` are 1.005 ± 0.0071, 1.05, 0.993 ± 0.011, 1 ± 0.16 and 1.09 ± 0.028.
As to `O=c1[nH]cnc2nc[nH]c12`, the cell viability in the assay on DLD1 [1] was determined as 0.987 ± 0.061; with HCT116, 1.04; in the assay with SW480 [2] it was 0.913 ± 0.044. Besides, the “TCF/Wnt firefly luciferase reporter signal” value in the assay with DLD1 [3] is 0.969 ± 0.043; with SW480 [4], 1.
In the same order, the values of `COC1(C)CCC2OC2(C)CCC2C1CC2(C)C` (stereo not given) are 1.1 ± 0.099, 0.97 ± 0.02, 1.08 ± 0.042, 0.934 ± 0.063 and 1.02 ± 0.044.
In the same order, the values of `CCCCCCCCNC(C)C(O)c1ccc(SC(C)C)cc1` (stereo not given) are 0.978 ± 0.021, 1.05 ± 0.042, 1.02 ± 0.03, 1.08 ± 0.099 and 1.09 ± 0.085.
In the same order, the values of `O=C(O)[C@]1(O)C[C@@H](O)[C@@H](O)[C@H](O)C1` are 0.982 ± 0.04, 1.05 ± 0.16, 0.934 ± 0.033, 1.08 ± 0.16 and 0.923 ± 0.17.
For the compound `COc1ccc(CN(CCN(C)C)c2ccccn2)cc1`, the values for the cell viability in the assay with DLD1 [1], with HCT116 and in the assay on SW480 [2] were 1.07 ± 0.057, 1.01 ± 0.14 and 1.08 ± 0.021, respectively. Besides, the “TCF/Wnt firefly luciferase reporter signal” value with DLD1 [3] amounted to 0.96 ± 0.071; with SW480 [4], 1.13 ± 0.014.
In the same order, the values of `COc1ccc(C=CC(=O)O)cc1OC` are 0.993 ± 0.0099, 1.06 ± 0.085, 1.02 ± 0.053, 1.12 ± 0.042 and 0.987 ± 0.033.
